PubChem BioAssay AID651768 (National Center for Advancing Translational Sciences (NCATS), 2012)
Out of some 360,000 compounds screened, about 1,700 (0.47%) were called active. Not shown: some 2% with an inconclusive outcome. The list comes from a sample in which actives are over-represented; it also holds similar structures and randomly drawn compounds. Where a call stands in place of a potency, no number is given. A number with no mark means an inactive call. The call rests on the fitted dose curve; in most records, active means well fitted inhibition curve with a large enough effect; inconclusive means small, poorly fitted or top-dose-only effect; inactive means no such curve, though single readings can be large or run the other way.

The compounds below were run against Bifunctional 3'-5' exonuclease/ATP-dependent helicase WRN (Homo sapiens) (UniProt Q14191) (assay: qHTS for Inhibitors of WRN Helicase). Settings: WRN helicase unwinding, fluorescent forked duplex, kinetic; series mostly up to 114 µM.
Sequence of Bifunctional 3'-5' exonuclease/ATP-dependent helicase WRN (Homo sapiens) (Q14191 whole entry, looked up): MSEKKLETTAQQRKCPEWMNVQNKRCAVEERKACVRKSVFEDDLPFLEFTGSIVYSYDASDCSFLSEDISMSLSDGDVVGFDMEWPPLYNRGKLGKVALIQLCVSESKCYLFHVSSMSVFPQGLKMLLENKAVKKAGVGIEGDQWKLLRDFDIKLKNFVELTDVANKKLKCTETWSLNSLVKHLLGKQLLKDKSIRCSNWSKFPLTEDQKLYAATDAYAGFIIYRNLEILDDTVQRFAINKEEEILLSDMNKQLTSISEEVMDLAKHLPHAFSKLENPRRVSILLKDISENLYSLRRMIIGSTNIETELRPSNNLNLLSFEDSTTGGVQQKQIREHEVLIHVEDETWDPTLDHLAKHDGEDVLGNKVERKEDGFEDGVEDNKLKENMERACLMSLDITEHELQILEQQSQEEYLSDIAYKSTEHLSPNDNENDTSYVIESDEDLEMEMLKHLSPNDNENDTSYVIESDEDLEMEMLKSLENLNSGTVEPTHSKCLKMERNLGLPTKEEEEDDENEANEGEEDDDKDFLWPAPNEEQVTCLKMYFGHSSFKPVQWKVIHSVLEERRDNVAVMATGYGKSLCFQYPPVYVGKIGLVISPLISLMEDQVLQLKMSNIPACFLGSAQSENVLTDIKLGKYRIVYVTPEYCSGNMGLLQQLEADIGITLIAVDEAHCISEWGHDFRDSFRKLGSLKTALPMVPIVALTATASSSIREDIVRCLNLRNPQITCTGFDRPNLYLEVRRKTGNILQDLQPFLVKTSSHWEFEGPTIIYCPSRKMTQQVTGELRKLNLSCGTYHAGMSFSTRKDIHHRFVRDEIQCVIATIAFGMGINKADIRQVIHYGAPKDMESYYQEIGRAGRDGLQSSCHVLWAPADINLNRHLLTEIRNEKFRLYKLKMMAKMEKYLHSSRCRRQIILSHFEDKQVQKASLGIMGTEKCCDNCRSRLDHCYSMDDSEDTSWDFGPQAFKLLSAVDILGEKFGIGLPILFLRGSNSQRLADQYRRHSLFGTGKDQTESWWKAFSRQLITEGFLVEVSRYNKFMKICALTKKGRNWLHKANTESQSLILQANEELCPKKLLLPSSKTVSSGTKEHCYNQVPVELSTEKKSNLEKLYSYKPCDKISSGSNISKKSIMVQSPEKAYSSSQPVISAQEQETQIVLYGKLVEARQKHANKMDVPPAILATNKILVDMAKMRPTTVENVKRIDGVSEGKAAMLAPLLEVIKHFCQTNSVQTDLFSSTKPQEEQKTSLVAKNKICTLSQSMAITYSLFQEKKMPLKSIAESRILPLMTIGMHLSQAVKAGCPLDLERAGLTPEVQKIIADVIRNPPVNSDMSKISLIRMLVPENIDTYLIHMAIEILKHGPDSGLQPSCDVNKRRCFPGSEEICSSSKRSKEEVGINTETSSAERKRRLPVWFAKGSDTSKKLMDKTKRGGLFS
From the text: Inhibition of DNA repair is proposed as a strategy for combating cancer. Synthetic lethality is an approach that exploits preexisting DNA repair deficiencies in certain tumors to develop inhibitors of DNA repair pathways that compensate for the tumor-associated DNA repair deficiency. Because helicases play critical roles in the DNA damage response and in DNA repair, particularly in actively dividing and replicating cells, characterization of synthetic lethal relationships of DNA helicases may be of value in developing improved anticancer treatment strategies; moreover, small molecules that specifically target a given DNA helicase may be useful for understanding its role in cellular nucleic acid metabolism. The goal of this project is to identify small molecule, non-covalent chemical inhibitors of the Werner syndrome (WS) helicase (WRN), which plays an important role in cell proliferation, the replication stress response, and DNA repair. […] The WRN gene product that is defective in the chromosomal instability disorder has DNA helicase and exonuclease activities and interacts with a number of nuclear proteins to maintain genomic stability. We will employ an optimized high-throughput screening assay that utilizes a fluorescence intensity modulation scheme with a fluorophore and quencher positioned near one another within a duplex deoxyoligonucleotide that contains a single forked structure. After a high-throughput screen of the ~350,000-member Molecular Libraries Small Molecule Repository (MLSMR) collection, followed by data analysis and hit selection, a panel of confirmatory, as well as secondary and ternary, assays will be employed to identify high-confidence WRN inhibitors. Structure-activity relationships will be investigated for the top candidate inhibitor series through medchem expansion. These are the results of the primary screening campaign against the MLSMR. NIH Chemical Genomics Center [NCGC] NIH Molecular Libraries Probe Centers Network [MLPCN] MLPCN Grant: MH096530 Assay Submitter (PI): Robert Brosh, National Institute of Aging
Three muL of reagents (buffer in columns 3 and 4 as negative controls; WRN at 20 nM final concentration in columns 1 and 2 as positive controls; columns 5-48 as test reactions) will be dispensed into a 1536-well Greiner black plate via solenoid-valve based nanoliter dispensers. Compounds (23 nL each in columns 5-48) and control (23 nL each in column 2 as dose-response) will be transferred via a Kalypsys pintool equipped with a 1536-pin array. Plates will be incubated for 15 min at room temperature, and then 1 µL of substrate (100 nM forked duplex oligonucleotide and 2 mM ATP final concentrations) will be added to start reaction, and plate will be transferred into a ViewLux high-throughput CCD imager where reaction progress is measured in kinetic mode using standard red-fluorescence optics (excitation filter 525 nm, emission filter 598 nm).
Further: nearly all actives have a fitted effect of over 55% in size.
Potency means the concentration at half of the fitted maximal effect.

Structure (SMILES) | Potency | activity change, negative = inhibition
CCCCCn1c(=O)c(C(=O)Nc2c(C)n(C)n(-c3ccccc3)c2=O)c(O)c2ccccc21 | inactive | –
CC(Cc1ccccc1)NCCC(c1ccccc1)c1ccccc1 (stereo not given) | inactive | –
O=C1NC(=O)N(c2ccccc2)C(=O)/C1=C/c1ccc([N+](=O)[O-])s1 | 28.2 µM (active) | –
COc1ccc(N2C(=O)/C(=C/c3ccco3)C(=O)NC2=S)cc1 | 17.8 µM (active) | –
COC(=O)CN(CCCl)P1(=O)OCCCN1CCCl (stereo not given) | inactive | –
CCCOC(=O)C1C2c3ccccc3C(c3ccccc32)C1C(=O)O (stereo not given) | inactive | –
CCOC(=O)[C@]12Cc3ccccc3[C@H]1N(C1CCCCC1)C(=O)c1cc(OC)ccc12 | inactive | –
CCOc1ccc(-c2cc(C)[n+](CCN(CC)CC)c(-c3ccc(OCC)cc3)c2)cc1 | inactive | –
Clc1cccc(Cl)c1Cl | inactive | –
O=C1NC(=O)N(CCc2ccc(F)cc2)C(=O)/C1=C/C=C/c1ccccc1 | inactive | –
CC1(C)C(c2ccccc2)=NC(c2cccnc2)=[N+]1[O-] | 50.1 µM (active) | –
COc1ccc(-c2nn(CCC#N)cc2C(=O)Nc2ccc(C(C)=O)cc2)cc1 | inactive | –
CC(=O)C1(O)CCC2C3CCC4=C(Cl)C(=O)CCC4(C)C3CCC21C (stereo not given) | inactive | –
COc1ccc(-c2nc(CS(=O)CC(=O)N3CCC4(CC3)OCCO4)c(C)o2)cc1 (stereo not given) | inactive | –
COC(=O)C1=C(c2cccc(OCc3ccccc3)c2)C[C@@H]2CC[C@H]1N2C(=O)NNCc1ccccc1 | inactive | –
CCOP(=O)(OCC)C(NC(=O)c1ccc(C)cc1)C(Cl)(Cl)Cl (stereo not given) | inactive | –
O=C(CN1CCCC1=O)NCCc1ccccc1 | inactive | –
N#Cc1ccc(Cn2cc(C(=O)c3ccco3)c3ccccc32)cc1 | inactive | –
C=C(C)C1(CCCC)C(=O)NC(=S)NC1=O | inactive | –
CC(Cc1cccs1)NCc1ccc(Cl)cc1 (stereo not given) | inactive | –
O=c1[nH]c2ccccc2n1C1CCN(C(c2ccccc2)c2nnnn2Cc2ccccc2)CC1 (stereo not given) | inactive | –
CC(C)(C)c1ccc(CN2C(=O)CN=C(c3ccccc3)c3ccccc32)cc1 | inactive | –
O=c1[nH]c(=S)[nH]c(O)c1/C=C1\C=Nc2ccccc21 | 50.1 µM (active) | –
O=c1c2ccccc2nc(CBr)n1-c1ccc(Cl)cc1 | inactive | –
O=C(Cc1ccc(Cl)cc1)NCCN1CCN(C(=O)Cc2ccc(Cl)cc2)CC1 | inactive | –

Structure (SMILES) | Potency | activity change, negative = inhibition
CSC1=NP(=S)(SC)N(C)c2nc3n(c21)CCC3 (stereo not given) | inactive | –
OCC#CC[N+]1(CC#Cc2ccccc2)CCCC1 | inactive | –
Cc1cccc(N2C(=O)NC(=O)/C(=C\c3cnn(-c4ccccc4)c3)C2=O)c1 | 50.1 µM (active) | –
COc1ccccc1N=Nc1c(O)[nH]c(=S)[nH]c1=O | inactive | –
Cc1ccc2c(c1)=C/C(=C\c1c(O)[nH]c(=O)[nH]c1=O)C(=O)N=2 | 39.8 µM (active) | –
CCOC(=O)[C@]12Cc3cc(OC)ccc3[C@H]1N(C(C)C)C(=O)c1ccccc12 | inactive | –
CC(=O)N1CN2CN(C(C)=O)CC(C(=O)c3ccc(Br)cc3)(C2)C1 | inactive | –
O=C1CC(=O)N(Cc2ccccc2)C(=O)N1CCCCCCN1C(=O)CC(=O)N(Cc2ccccc2)C1=O | 28.2 µM (active) | –
COc1ccc(-n2nnnc2C(c2cccc3ccccc23)N2CCC(n3c(=O)[nH]c4ccccc43)CC2)cc1 (stereo not given) | inactive | –
O=C(O)CCn1cc(C=C2C(=O)NC(=S)NC2=O)c(-c2cccc(Br)c2)n1 | 31.6 µM (active) | –
O=C1N=c2ccccc2=C/C1=C\c1c(O)[nH]c(=S)[nH]c1=O | inactive | –
O=c1[nH]c(O)c(C=Nc2cc(F)cc(F)c2)c(=O)[nH]1 | inactive | –
CC(C)(C)[C@]1(O)C[C@@H]2OC(=O)C[C@@]23C(=O)O[C@@H]2OC(=O)[C@H](O)[C@]213 | inactive | –
Cc1c(C(=O)O)cccc1-n1c(C)cc(/C=C2\C(=O)NC(=O)N(c3ccc4c(c3)OCO4)C2=O)c1C | – | -16.1% [at 11.6 µM]
C=CCN1C(=O)NC(=O)/C(=C/c2ccc(OCC(=O)Nc3ccc(C)cc3)cc2)C1=O | inactive | –
O=C(N/N=C/c1c(O)n(C2CC2)c(=S)[nH]c1=O)c1ccccc1 | inactive | –
COC(=O)C[C@H]1CC[C@H]2NC[C@@H](O)COC[C@@H]2O1 | inactive | –
COc1ccc(S(=O)(=O)NCc2ccc(C(=O)N3CCC4(CC3)OCCO4)cc2)cc1 | inactive | –
COc1ccc(CCn2c(O)c(C=NCCCn3ccnc3)c(=O)[nH]c2=O)cc1OC | inactive | –
CCCCCCCCCCCCn1ccc(=N)cc1 | inactive | –
CN(C)CC1CCCCC1OC(=O)c1ccc(Cl)c(Cl)c1 (stereo not given) | inactive | –
COc1ccccc1N=C1SCCCN1C | inactive | –
O=C(O)COc1ccccc1/C=C1\C(=O)NC(=O)N(CCC2=CCCCC2)C1=O | 39.8 µM (active) | –
O=C1NC(=O)N(Cc2ccco2)C(=O)/C1=C\c1ccc(-c2ccc(F)cc2)o1 | 31.6 µM (active) | –
O=C1NC(=O)N(c2ccc(F)cc2)C(=O)/C1=C/c1ccc2c(c1)CCCN2Cc1ccccc1 | inactive | –
